# PubChem BioAssay (NCATS)
# Results filed as inconclusive are left out. A call without a number means that no potency is given here. Active and inactive are the calls of the source. The call rests on the fitted dose curve; tested in HEK293 reporter line.
# Assay: qHTS for Inhibitors of the Functional Ribonucleoprotein Complex (vRNP) of Lymphocytic Choriomeningitis Arenaviruses (LCMV): Viability assay - alamar blue signal for LCMV Primary Screen (AID 1347085); further: nearly all actives have a fitted effect of over 80% in size
# Conditions: alamar blue viability counter-screen, LCMV vRNP screen cells; series mostly up to 57.5 µM
row,SMILES,Potency
1,CC1CCC[C@H](O)CCCCCc2cc(O)cc(O)c2C(=O)O1 (stereo not given in full),inactive
2,C=C1C[C@H](O[C@@H]2O[C@H](CO)[C@@H](O)[C@H](O)[C@H]2O)[C@@H]2[C@H](OC(=O)[C@H]2C)[C@H]2[C@H](C)[C@@H](O)C[C@@H]12,inactive
3,CCC(C)C(=O)OCCc1ccccc1 (stereo not given),inactive
4,Cc1coc2c1C(=O)C(=O)c1c-2ccc2c(C)cccc12,inactive
5,CC(C=O)Cc1ccc(C(C)C)cc1 (stereo not given),inactive
6,COc1cc(C(C)=O)cc(OC)c1O,inactive
7,CC1NC(C(=O)O)Cc2c1[nH]c1ccccc21 (stereo not given),inactive
8,CCNC(=O)CCCC=CC[C@@H]1[C@H](C=CC(O)CCc2ccccc2)[C@@H](O)C[C@@H]1O (stereo not given in full),inactive
9,CSC(=S)NCc1c[nH]c2ccccc12,inactive
10,NC[C@@H]1O[C@@H](O[C@H]2[C@@H](O)[C@H](O[C@@H]3[C@@H](O)[C@@H](N)C[C@H](N)[C@H]3O[C@H]3O[C@H](CN)[C@@H](O)[C@@H](O)[C@H]3N)O[C@H]2CO)[C@H](N)[C@@H](O)[C@@H]1O,inactive
11,C=CC(=O)CCCCC,inactive
12,C[C@]12CCC3=C4CCC(=O)C=C4CC[C@@H]3[C@H]1CC[C@@]2(O)CC#N,inactive
13,CC12C=CC(=O)C=C1CCC1C2CCC2(C)C(C(=O)CO)CCC12 (stereo not given),inactive
14,NC(=O)C1=CN(C2OC(COP(=O)(O)OP(=O)(O)OC[C@H]3O[C@@H](n4cnc5c(N)ncnc54)[C@H](OP(=O)(O)O)[C@@H]3O)C(O)C2O)C=CC1 (stereo not given in full),inactive
15,CC(C)(O)C1CC[C@@]2(C)C3CCC4[C@@]5(C)CCCC(C)(C)C5C(O)C[C@]4(C)[C@]3(C)CC[C@@H]12 (stereo not given in full),inactive
